Laboratory results as given in PubChem BioAssay AID614 (Sanford-Burnham Center for Chemical Genomics, 2007).
Out of some 21,000 compounds screened, fewer than 10 were called active.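 The calls were made as follows: active = inhibition above 50% at the 20 µM single-dose screen; inactive = the rest.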 Only a sample is shown.

What follows are compounds tested against Alkaline phosphatase, tissue-nonspecific isozyme (Homo sapiens) (UniProt P05186) (assay: human TNAP enzyme inhibitors, primary screen, biochemical, colorimetric, phosphate release readout (AID 614)). Details: purified TNAP, pNPP, malachite green phosphate absorbance; at 20 µM; active compounds read high.
Sequence of Alkaline phosphatase, tissue-nonspecific isozyme (Homo sapiens) (P05186 whole entry, looked up): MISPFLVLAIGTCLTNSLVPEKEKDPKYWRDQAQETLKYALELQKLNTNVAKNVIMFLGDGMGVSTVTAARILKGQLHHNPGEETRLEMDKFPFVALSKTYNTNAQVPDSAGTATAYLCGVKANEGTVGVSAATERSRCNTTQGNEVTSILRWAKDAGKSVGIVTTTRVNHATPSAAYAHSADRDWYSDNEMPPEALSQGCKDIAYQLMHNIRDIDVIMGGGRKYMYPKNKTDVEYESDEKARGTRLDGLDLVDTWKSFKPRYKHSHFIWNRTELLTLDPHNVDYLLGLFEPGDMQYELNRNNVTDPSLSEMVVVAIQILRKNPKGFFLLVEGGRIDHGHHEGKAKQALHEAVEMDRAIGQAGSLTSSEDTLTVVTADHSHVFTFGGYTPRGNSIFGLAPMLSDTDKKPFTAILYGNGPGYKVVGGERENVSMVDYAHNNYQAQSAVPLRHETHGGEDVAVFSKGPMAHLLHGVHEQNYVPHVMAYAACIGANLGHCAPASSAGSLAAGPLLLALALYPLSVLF

SMILES | inhibition
CC1CCN(C(=O)Cn2cc(C(=O)c3ccco3)c3ccccc32)CC1 | 14.2% (inactive)
O=C(c1ccccc1)N1CCN(C(=O)N2CCCCC2)CC1 | -5.7% (inactive)
CC1C(c2ccccc2)=[N+]([O-])C2(CCCC2)N1O (stereo not drawn) | 12.6% (inactive)
Cc1nonc1OCCn1nnnc1N | 8.7% (inactive)
O=C(OC(C(=O)NC1CCCC1)c1ccc(F)cc1)c1ccno1 (stereo not drawn) | 0% (inactive)
CCc1ccccc1NC(=O)CSc1nnc([C@@H](NC(=O)OC(C)(C)C)C(C)C)o1 | 4.3% (inactive)
CC1OC2C(OC1C)N(S(C)(=O)=O)CCN2S(C)(=O)=O (stereo not drawn) | 10% (inactive)
O=C(CCN1C(=O)c2ccccc2C1=O)Nc1ccncc1 | 7.9% (inactive)
CCOC(=O)CSc1nc2sc3c(c2c(=O)[nH]1)CC(C)(C)OC3 | -12.8% (inactive)
COc1ccc(-c2cc(C(F)(F)F)n3nc(C(=O)N4CCOCC4)c(Cl)c3n2)cc1 | 6% (inactive)
C=C(Br)Cn1c(CCCC)nc2ccccc21 | 0% (inactive)
COc1ccc(Br)cc1/C=N/n1c(C)nnc1C | 8.2% (inactive)
CCC(=O)Nc1sc(C(=O)N2CCCCC2)c(C)c1C#N | -23.7% (inactive)
CCCCNc1nc2ccccc2nc1NS(=O)(=O)c1cccs1 | 1.2% (inactive)
COc1cc(C2C(C(=O)c3sc(C)nc3C)=C(O)C(=O)N2CCN(C)C)cc(OC)c1OC (stereo not drawn) | 13% (inactive)
Cc1cc(C)c(C#N)c(SCc2ccccc2C(=O)O)n1 | -0.3% (inactive)
CCCCc1nc2ccccc2c(=O)n1NC(=O)c1c(O)c2cccc3c2n(c1=O)CC3 | 4.4% (inactive)
Cc1ccc2cc(C#N)c(SCC(=O)NCC3CCCO3)nc2c1C (stereo not drawn) | 8.6% (inactive)
COc1ccc2c(c1OC)C(=O)OC2c1c(O)nc(SC)n(-c2ccccc2)c1=O (stereo not drawn) | -0.7% (inactive)
Cc1ccc2c(NC(=O)C3CC3)cccc2n1 | 9.9% (inactive)
O=c1c(F)cn(C2CCCO2)c(=O)n1Cc1ccccc1Cl (stereo not drawn) | 7.7% (inactive)

SMILES | inhibition
COCCNC(=O)c1ccccc1-c1nc(-c2ccccc2Cl)no1 | 1.6% (inactive)
Cc1cc(C)nc(N(C#N)CC(=O)Nc2ccccc2)n1 | -15.3% (inactive)
CCCCNC(=O)CSc1nccn1Cc1ccccc1 | 10.7% (inactive)
CCC(C)NC(=O)N[C@@H](CCSC)C(=O)O (stereo partly drawn) | 8.1% (inactive)
O=C(Nc1cnccn1)c1cccnc1 | 6.7% (inactive)
COc1ccc(-c2n[nH]c(C)c2-c2ccc(OC)c(OC)c2)c(O)c1 | 7.2% (inactive)
c1nc(COc2nsnc2N2CCOCC2)cs1 | 5.5% (inactive)
Cc1cc2ccccc2n2c(SCC(=O)N3CCN(C(=O)c4ccco4)CC3)nnc12 | 12.5% (inactive)
CC(=O)Nc1cccc2c1[n+]([O-])c(C)c(C)[n+]2[O-] | 2.9% (inactive)
N#CCCN(CCC#N)c1nnc(-c2ccccc2)s1 | 0% (inactive)
COc1ccc(Cn2cccc(NC(=O)Nc3ccc(C#N)cc3)c2=O)cc1 | 10.4% (inactive)
CCOC(=O)CNC(=O)CSc1nnc(COc2ccc(Cl)cc2)n1CC | 10.6% (inactive)
CCc1nnc(NC(=O)c2nc3nccc(C)n3n2)s1 | -4.2% (inactive)
CNC(=O)c1cc2c(ccc3ccccc32)oc1=N | 5.2% (inactive)
CCN(c1ccccc1)S(=O)(=O)c1cccc(C(=O)O)c1 | 1.1% (inactive)
CN(C)c1nc2n(c(=O)n1)CCO2 | -3% (inactive)
COc1ccccc1NC(=O)C1=C(C)NC2=C(C(=O)CCC2)C1c1ccc(C)o1 (stereo not drawn) | -1.3% (inactive)
C=CCc1cccc2cc(C(=O)N3CCN(C(=O)OCC)CC3)c(=O)oc12 | 5.5% (inactive)
CC1Cc2ccccc2N1C(=O)CSc1nnc(-c2ccc(S(=O)(=O)N3CCCCC3)cc2)o1 (stereo not drawn) | 12.2% (inactive)
O=c1oc2c(CN3CCCCC3)c(O)ccc2c2c1CCCCC2 | 8.2% (inactive)
CCn1c(SCC(=O)Nc2cc(C)c(Cl)cc2OC)nnc1-c1ccco1 | 10.5% (inactive)

SMILES | inhibition
O=C(NC1CCCCC1)n1c(=O)oc2cc(S(=O)(=O)N3CCCCC3)ccc21 | 6.7% (inactive)
Cn1c(SCC(=O)OC2CCCCC2)nnc1-c1ccc(S(=O)(=O)N2CCCC2)cc1 | 10.3% (inactive)
O=C(NCc1cn2ccsc2n1)Nc1cccc(Cl)c1 | 0.5% (inactive)
CCC1(C)N(O)C(C)(C)C(c2ccc(OC)cc2)=[N+]1[O-] (stereo not drawn) | 8.5% (inactive)
CCc1c(O)nc(SCC(=O)N2CCCCC2)n(-c2ccccc2C)c1=O | 2.1% (inactive)
Cc1ccc(C(C(=O)NCc2ccco2)N(CC2CCCO2)C(=O)Cn2nnc3ccccc32)cc1 (stereo not drawn) | 8.3% (inactive)
CC(C)=C(NC(=O)c1ccco1)C(=O)NCCc1nc2ccccc2[nH]1 | 9.6% (inactive)
O=C(O)CCC(=O)N(Cc1ccco1)c1nc(-c2ccccc2)cs1 | 7.9% (inactive)
COC(=O)COc1ccc(S(=O)(=O)Nc2ccc(NC(C)=O)cc2)cc1 | 11.9% (inactive)
CCc1cccc(C)c1NC(=O)CSc1nnc(-c2ccco2)n1N | 7.1% (inactive)
C/C(O)=C\c1nc(=O)c2c(C)cc(C)nc2n1-c1ccccc1 | 10.5% (inactive)
COc1ccccc1N1CCN(C(=O)c2ccc(S(=O)(=O)N3CCCCC3)cc2)CC1 | 11.7% (inactive)
Cc1ccc(C(C)C)c(OCc2nnc(SCC(=O)Nc3nccs3)n2C)c1 | -5.7% (inactive)
NC(=O)C1CCN(C2OC(=O)c3ccccc32)CC1 (stereo not drawn) | 0% (inactive)
O=C(CSc1nnnn1-c1ccc2c(c1)CCC2)Nc1ccc2c(c1)OCCO2 | -0.8% (inactive)
O=C(CNCCO)NC12CC3CC(CC(C3)C1)C2 | 0% (inactive)
Cc1nc(NC(CC(C)C)C(=O)O)c2nc(C)oc2n1 (stereo not drawn) | -15% (inactive)
O=C1c2oc3ccc(Br)cc3c(=O)c2C(c2cccc(F)c2)N1CCO (stereo not drawn) | 10.1% (inactive)
CC(C)C(=O)N1CCN(CCN=CC2=C(O)CC(c3ccco3)CC2=O)CC1 (stereo not drawn) | 2.1% (inactive)
CCOC(=O)c1c(NC(=O)CSc2nnc(C)c(=O)[nH]2)sc2c1CCC2 | 10.5% (inactive)
COC(=O)C(NC(C)=O)(Nc1nc2c(s1)CCCC2)C(F)(F)F (stereo not drawn) | 10.6% (inactive)
